Experimental data taken from PubChem BioAssay (NCI).
The panel holds about 79,000 compounds, 15% with a hit somewhere; the sample as a whole holds those more often. Values without a mark were called inactive. The source made the active and inactive calls. Rule as the data show it: active = growth inhibition above about 70%; inactive = the rest.

Assays:
[1] = NCI Yeast Anticancer Drug Screen. Data for the rad50 strain (AID 155);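 also: 0% = growth of vehicle-only cultures of the same strain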; conditions: S. cerevisiae rad50 strain growth inhibition; at 50.0 µM; hits give high values
Procedure, shortened: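 A DNA repair-deficient yeast mutant serves as the test organism; compound-induced growth inhibition is calculated against vehicle-treated cells.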

[2] = NCI Yeast Anticancer Drug Screen. Data for the mec2-1 strain (AID 157); conditions: S. cerevisiae mec2-1 strain, at 50.0 µM, hits give high values
Procedure, shortened: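 Test agents were screened against the mec2-1 yeast strain, with defined DNA repair or cell cycle alteration. Growth was scored as inhibition against vehicle-only controls.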

[3] = NCI Yeast Anticancer Drug Screen. Data for the sgs1 mgt1 strain (AID 161);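 also: 0% = growth of cultures given vehicle only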; conditions: S. cerevisiae sgs1 mgt1 strain, at 50.0 µM, hits give high values
Procedure, shortened: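 Inhibition of yeast growth, normalised to vehicle-treated controls, is reported for a strain bearing genetic alterations in DNA damage repair.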

[4] = NCI Yeast Anticancer Drug Screen. Data for the cln2 rad14 strain (AID 165);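 also: 0% = growth equal to vehicle treated cultures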; conditions: S. cerevisiae cln2 rad14 strain, at 50.0 µM, hits give high values
Procedure, shortened: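 Growth of compound-exposed yeast (cln2 rad14 genotype) measured and expressed as inhibition relative to vehicle.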

[5] = NCI Yeast Anticancer Drug Screen. Data for the bub3 strain (AID 167); conditions: S. cerevisiae bub3 mutant strain, at 50.0 µM, hits give high values
Procedure, shortened: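 Inhibition values come from growth of compound-treated mutant yeast normalised to vehicle-treated controls.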

[6] = NCI Yeast Anticancer Drug Screen. Data for the mlh1 rad18 strain (AID 175); conditions: S. cerevisiae mlh1 rad18 strain growth inhibition; at 50.0 µM; hits give high values
Procedure, shortened: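 In this whole-cell yeast screen, a strain with altered DNA damage repair is challenged with compound, and its growth is measured against matched vehicle-treated controls.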

SMILES | growth inhibition [1] | growth inhibition [2] | growth inhibition [3] | growth inhibition [4] | growth inhibition [5] | growth inhibition [6]
NCC(=O)NCC(=O)NCC(=O)NCC(=O)NCC(=O)NCC(=O)O | 26.1% | 16.4% | 0.4% | -38.6% | -3.5% | -3.65%
CC(C)=C1C(=O)C[C@]2(C)C/C=C(\C)CC/C=C(\C)CC[C@@H]12 | 39.5% | 40.9% | 62.5% | 46.2% | 58.9% | 38.8%
Cc1cc(N(CCCOS(C)(=O)=O)CCCOS(C)(=O)=O)ccc1C=Nc1cc(Cl)c(O)c(Cl)c1 | 31.7% | 21.4% | 62.8% | 8.65% | 34.7% | 54.5%
O=C(NC1CCCCC1)N(C(=O)C(F)(F)F)C1CCCCC1 | 9.05% | 3.6% | -5.15% | 9.8% | -2.4% | 14.7%
COc1cc(-c2ccc(Nc3ccccc3C(=O)O)c(OC)c2)ccc1Nc1ccccc1C(=O)O | -4.45% | 0.2% | 1.05% | 8.15% | 3.8% | -11.9%
CCOC(=O)N[C@@H]1C(CC(=O)OC)O[C@H]2OC(C)(C)O[C@H]21 (stereo partly drawn) | 18.1% | -7.2% | 10.4% | 7.4% | -9.55% | 6.25%
CCCCc1c2c(nc3c1CCc1cc4c(nc1-3)-c1nc3c(c(CCCC)c1CC4)CCC/C3=C\c1ccccc1)/C(=C/c1ccccc1)CCC2 | 16.6% | 3.2% | -0.25% | 5.4% | 5.05% | 2.8%
CCCCCCC(C)NCC(=O)Nc1ccccc1C (stereo not drawn) | -2.7% | 14.2% | 25.6% | -44.7% | 59.7% | 30.6%
O=[N+]([O-])c1cc2c3ccccc3c([N+](=O)[O-])cc2c2ccccc12 | -10.2% | -14.8% | -8.6% | -15.2% | -10.5% | 10.7%
CC1(C)CC(C)(O)N(CCc2ccccc2)C(=S)N1 (stereo not drawn) | -6.55% | 2.7% | 8.8% | -17.1% | 5.15% | 2.45%
CC(C)OC(=O)NN(C)c1ccccc1 | 15.4% | 11.1% | 14% | -54.3% | 3.9% | 13.8%
COc1ccc(C(=O)c2cc3c(ccc4ccccc43)oc2=O)cc1 | -3.7% | 0.6% | 7.2% | 2.85% | 23.9% | -7.45%
Cc1nc(N)[nH]c(=O)c1-n1nnc2ccccc2c1=O | 0.15% | 17.1% | 14.1% | -2.1% | 0.9% | -4.1%
Cc1ccc(C(O)/C(=N/N)c2nc3ccc([N+](=O)[O-])cc3[nH]c2=O)cc1 (stereo not drawn) | 6.45% | -20.1% | -28.8% | -13.2% | -9.4% | -12.1%
CC(C)C(=O)Nc1ccc([N+](=O)[O-])cc1 | 26.1% | 4.2% | 10.8% | 9.4% | -36% | -17.3%
O=Cc1ccccc1Cl | 28% | 12.9% | 16.8% | -15.2% | 10.9% | 13.8%
C(=C/c1ccc(-c2ccccc2)cc1)/C=C/c1ccc(-c2ccccc2)cc1 | 3.3% | 4% | -0.2% | -29.2% | 6.95% | 17.9%
O=c1c2ccccc2[nH]c2ccc(Cl)cc12 | 47.6% | 13.9% | 24.9% | 21.6% | -9.65% | 61.1%
CC1=CCC(=O)[C@]2(C)C(CC(=O)O)[C@]3(C)C4=C(C)C(c5ccoc5)C[C@@H]4O[C@@H]3[C@H](O)[C@@H]12 (stereo partly drawn) | 26.5% | -9.6% | 9.65% | 41% | -1.2% | -67.8%

SMILES | growth inhibition [1] | growth inhibition [2] | growth inhibition [3] | growth inhibition [4] | growth inhibition [5] | growth inhibition [6]
Cc1ccc(OCC(O)CN2CCN(c3ccc(C)cc3)CC2)cc1 (stereo not drawn) | 26.6% | -10.4% | 36% | -35.7% | 4.55% | 0.05%
O=[N+]([O-])c1ccc(N/N=C2\C=C(c3ccccc3)C(c3ccccc3)C2)c([N+](=O)[O-])c1 (stereo not drawn) | -36.3% | 8.95% | -9.25% | 23.1% | 96.8% (active) | -14.2%
C[N+](=C\c1ccccc1O)/N=C\c1ccccc1O | 7.15% | 2.05% | 6.75% | -35.6% | 8.2% | -1.5%
O=C1COc2ccccc2OCCOCCOc2ccccc2OC1 | 11.2% | -2.9% | -2.7% | -12.2% | 2.3% | -14.9%
C[C@]12CC[C@H](OC3CCCCO3)CC1=CC[C@@H]1C2CC[C@]2(C)/C(=N/OCCC#N)CCC12 (stereo partly drawn) | 16.9% | 15.2% | -3.85% | -49.4% | 3.3% | 28.1%
Cc1ccccc1NC(=O)Cc1csc2[n+]1C(=O)/C(=C\c1ccc3c(c1)OCO3)S2 | 22.9% | 7.6% | 17.9% | 3% | 11.2% | 7%
CC(C)=CCC/C(C)=C/CN | 9.25% | -2.6% | 20.4% | -17.6% | 9% | 6.15%
Cc1cc(O)cc(C)c1Cl | 17.2% | -25.9% | 5.95% | -21.2% | 12.9% | 11.2%
O=[N+]([O-])/C(C(Cl)=C(Cl)Cl)=C(/Cl)Sc1ccccc1 | 91.8% (active) | 92.1% (active) | 85.7% (active) | 89.8% (active) | 89.1% (active) | 91.4% (active)
CCCCCc1c(-c2n[nH]c(C)c2CCCCC)n[nH]c1C | 5.55% | -6.05% | -9.1% | -7.85% | -31.6% | 1.8%
CC(C)CCC[C@@H](C)[C@H]1CC[C@H]2[C@@H]3CC[C@H]4C[C@H](N[C@@H]5CC[C@@]6(C)[C@@H](CC[C@@H]7[C@@H]6CC[C@]6(C)[C@@H]([C@H](C)CCCC(C)C)CC[C@@H]76)C5)CC[C@]4(C)[C@H]3CC[C@]12C | 55.1% | 19.2% | 46.8% | -2.8% | 15.3% | 36.7%
CN(C)/C(=N\N=C(/c1ccc(Cl)cc1)N(C)C)c1ccc(Cl)cc1 | -15.8% | -8.25% | 1% | -24.9% | -11.1% | -19.1%
CC(=O)Nc1cccnc1 | -18.1% | -3.85% | 4.85% | -21.1% | -19.9% | -2.45%
CCOC(=O)CC(O)(c1ccccc1)c1ccccc1 | -30.9% | -47.4% | 7.35% | 5.1% | -25.2% | -31.5%
CC12CC(=O)NC(=O)N1CCS2 (stereo not drawn) | 3.7% | 5.6% | -1.85% | -20.7% | -13.7% | -6.15%
CCCCN(CCCC)C(=N)c1cccc(OC)c1 | -7.9% | -13.4% | -7.35% | -15.3% | 2.75% | -17.9%
O=C1ON=C(c2ccccc2)/C1=C\C=C\c1ccccc1 | 18.2% | 9.9% | 1.45% | 23.1% | 35.6% | 14.5%
N#CC(NNC(=O)c1ccccc1O)c1ccccc1 (stereo not drawn) | 16.1% | 0.5% | 9.85% | -8.7% | 35.9% | 3.75%
CCOP(=O)(OCC)C(F)(F)Cc1cnc(C)c2c1COC(C)(C)O2 | -14.8% | -34.8% | -32.5% | -16.7% | 17.9% | -27.3%
